# Gal4-VP16 FLuc: counter-screen for ROR gamma inhibitors: Gal4-VP16 reporter; Potency, µM (series often up to 53.6 µM), inactives show top-dose activity, negative = inhibition, actives largely listed as inhibitors; 3.5% of 310,000 active; Drosophila S2 Gal4-VP16 UAS-luciferase, luminescence, 20 h; AID 2546;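 also: Gal4-VP16 expression switched on by copper sulfate through the metallothionein promoter; potency is read from the fitted curve at half-maximal effect; nearly all actives have a fitted effect of over 50% in size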
# RORg inh: inhibitors of mouse ROR gamma transcriptional activity | 5.4% of 310,000 active | Potency, µM (series often up to 53.6 µM), for inactives: at the top dose activity change, negative = inhibition, actives largely listed as inhibitors | P51450 | Drosophila S2 Gal4-RORgamma UAS-luciferase reporter, 20 h; also: potency is read from the fitted curve at half-maximal effect; nearly all actives have a fitted effect of over 60% in size
# Target sequence (P51450 whole entry, looked up, the tested form may be a part): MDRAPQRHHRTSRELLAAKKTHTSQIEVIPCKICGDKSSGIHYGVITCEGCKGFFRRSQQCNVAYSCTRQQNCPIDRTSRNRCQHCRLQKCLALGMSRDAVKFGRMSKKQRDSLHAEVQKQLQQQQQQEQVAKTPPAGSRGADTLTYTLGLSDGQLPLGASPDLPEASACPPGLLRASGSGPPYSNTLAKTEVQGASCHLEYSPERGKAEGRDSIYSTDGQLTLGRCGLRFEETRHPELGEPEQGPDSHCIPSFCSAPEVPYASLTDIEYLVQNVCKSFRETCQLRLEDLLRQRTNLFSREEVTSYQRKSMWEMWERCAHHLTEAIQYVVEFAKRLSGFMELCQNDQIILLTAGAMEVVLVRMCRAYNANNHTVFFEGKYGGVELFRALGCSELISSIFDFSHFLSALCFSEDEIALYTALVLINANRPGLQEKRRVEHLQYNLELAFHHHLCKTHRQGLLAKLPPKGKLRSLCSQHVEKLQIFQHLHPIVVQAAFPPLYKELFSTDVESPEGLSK
#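 Luminescence from a UAS-regulated Photinus luciferase reporter in stably transfected Drosophila Schneider cells is measured; decreased signal marks ROR gamma inhibition. Fusion expression is induced by 700 uM copper sulfate for 20 hr.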
# CtBP-E1A inh: CtBP/E1A binding inhibition; 0.49% of 340,000 active; AID 651724; activity change, % (concentration not given with the values); AlphaScreen GST-E1A/His-CtBP binding, 1536-well; hits give low values; in the data active = activity change below about -65%; inconclusive = mostly about -30% to -63%
#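 GST-E1A and His-tagged CtBP (125 nM each as 5X stock) were preincubated with pin-transferred compound for 2 h at 37 °C in the dark, then glutathione donor and nickel acceptor beads were added for 1 h before AlphaScreen reading.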
# Six1-Eya2 blk: inhibitors of human Six1/Eya2 interaction | Q15475+O00167 | 0.56% of 360,000 active | activity change, % (no concentration beside the values) | AlphaScreen GST-Six1/His-Eya2 binding, biochemical; hits give low values | AID 651725; in the data active = activity change below about -65%; inconclusive = mostly about -30% to -63%
#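 AlphaScreen with GST-Six1 and His-Eya2 (5X mix: 250 nM and 500 nM), glutathione donor and nickel acceptor beads; buffer 50 mM Tris pH 8.0, 300 mM NaCl, 1 mM TCEP; 1 h at 37 C in the dark.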
# PKM2 activator: PKM2 (human) enzyme activation; purified PKM2, Kinase-Glo ATP luminescence, activation; response scale: 0% is enzyme alone, no compound; Potency, µM (series often up to 57.5 µM), without a hit: top-dose activation, actives largely listed as activators; 0.34% of 260,000 active; AID 1631; also: potency is read from the fitted curve at half-maximal effect; nearly all actives have a fitted effect of over 55% in size
#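 Purified hPK-M2 (>95%) run at intermediate activity with 0.1 mM ADP and 0.5 mM PEP in 50 mM imidazole pH 7.2, KCl, MgCl2; 1 h room temperature. ATP formed read by Kinase-Glo luminescence; normalized to uninhibited and no-enzyme controls.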
# * marks the source's active call; other numbers are inactive results; ? = inconclusive; · = not tested or not shown; [ ] = dose if it differs, or a comment. An excerpt weighted towards active compounds, which were near 5.6% of everything screened. Unless noted, calls follow the shape of the dose curve; as a rule, active = well fitted curve in the direction sought with a large enough effect; inconclusive = small, poorly fitted or top-dose-only effect, or another doubt; inactive = no such curve, though single readings can be large; an effect the other way counts as inactive or inconclusive. % is scaled to controls: 0 for no effect and ±100 for the full control effect.
SMILES,Gal4-VP16 FLuc,RORg inh,CtBP-E1A inh,Six1-Eya2 blk,PKM2 activator
Oc1c(Cl)cc(Cl)cc1CNc1nc2ccccc2[nH]1,?,-5%[1.91 µM],?,?,-2%
CC1(NC(=O)c2cccc(S(=O)(=O)N3CCN(c4ccc(F)cc4)CC3)c2)CCS(=O)(=O)C1 (stereo not drawn),·,·,-11,-2,·
C=CCNC(=S)Nc1cc(C)ccn1,4µM*,1µM*,-7,6,2%
CCNC(=S)N(CCc1c(C)[nH]c2ccc(C)cc12)Cc1cccs1,?,7.1µM*,-18,-15,9%
CCOC(=O)NC(N(O)c1cccc(Cl)c1)C(Cl)(Cl)Cl (stereo not drawn),8%,5µM*,-2,2,2%
Cc1ccc(NC2=C/C(=N/S(=O)(=O)c3cccs3)c3ccccc3C2=O)cc1C,-28%,?,-15,-6,-11%
CCCC[C@]12Cc3cc(OC)c(OC)cc3C(O1)c1c(cc(-c3ccccc3)oc1=O)O2,-1%[10 µM],14%[10 µM],·,·,-1%[11.5 µM]
CCc1ccc(NC(=S)NC2CCN(Cc3ccccc3)CC2)cc1,?,10µM*,-15,-15,-9%
COC(=O)C1=C(C)NC(=O)NC1c1ccc(-c2ccc(Cl)cc2)o1 (stereo not drawn),-2%,-38%,·,0,-7%
COc1ccc(Oc2ccc(NC(=O)c3ccccc3C)cc2)cc1,0%,40%,2,-6,3%
COc1cc(CC(=O)OCC(=O)NCc2ccco2)cc(OC)c1OC,·,·,11,-2,·
CN(CC(=O)Nc1ccccc1C(=O)NC1CC1)Cc1ccc(N(C)C)cc1,·,·,-8,-6,·
CCC(=O)NC(=S)Nc1ccc(NC(=O)CC)cc1,-4%,18%,1,2,-4%
CCOc1ccccc1/C=C/c1onc(C)c1S(=O)(=O)N1CCC(C(=O)N2CCCCCC2)CC1,-11%,-33%,1,-2,·
O=C(Nc1ccc(Cl)c(Cl)c1)Nc1nnc(CSc2ccccc2)s1,-26%,?,-2,18,-4%
CCCCC1CCC(c2nc(-c3ccccn3)no2)CC1 (stereo not drawn),13µM*,?,60,52,-13%
CCCCc1ccc(NC(=O)COc2ccc(C(=O)Nc3ccccc3OC)cc2)cc1,-25%,-17%,·,·,5%
Cc1cnn(CCC(=O)NNC(=S)Nc2cccc(Cl)c2)c1,?,0.35µM*,8,3,-4%
COC(=O)c1ccc(C[n+]2ccccc2)cc1,12%,0.1µM*,-5,0,4%
O=C(CNc1ccc(F)cc1)N/N=C/c1c(O)ccc2ccccc12,2.8µM*,1.3µM*,?,-16,·
Nc1nnc(CC(=O)N/N=C/c2ccc(-c3cccc(C(=O)O)c3)o2)s1,-12%,-43%,-71*,-66*,2%
CSc1ccccc1NC(=S)NC1CCCC1,7.1µM*,6.3µM*,1,2,6%
Cc1ccc(C(=O)N/N=C/c2ccoc2)cc1C,?,13µM*,-25,-2,-1%
CCN(CC(=O)NC(C)(C)C)Cc1nc2c(Br)cc(Br)cc2c(=O)[nH]1,3.2µM*,0.71µM*,-17,-14,-1%
CN(CC(=O)Nc1cccc(F)c1)C(=O)c1cccc(S(=O)(=O)N2CC3(C)CC2CC(C)(C)C3)c1 (stereo not drawn),·,·,11,-3,·
SMILES,Gal4-VP16 FLuc,RORg inh,CtBP-E1A inh,Six1-Eya2 blk,PKM2 activator
COc1ccccc1N1CCN(C(=S)NC(=O)/C=C/c2ccc(F)cc2)CC1,10µM*,3.5µM*,?,-8,-6%
CCNC(=O)CC1S/C(=N/N=C(\C)c2ccccc2)NC1=O (stereo not drawn),-11%[10 µM],-2%,·,3,-2%
CC(C)(C)c1ccc(/C=N/N2C(=O)CSC2=S)cc1,?,10µM*,?,-17,-2%
CC(C)(C)c1ccc(-n2ncc3c2CCCC3NC(=O)CN2CCOC2=O)cc1 (stereo not drawn),13µM*,-3%,1,2,-9%
COc1cccc(/C=N/n2c(COc3ccccc3)n[nH]c2=S)c1OC,?,20µM*,·,-9,·
CCCn1c(N)c(N(CCOC)C(=O)CSc2c(Cl)cccc2Cl)c(=O)[nH]c1=O,·,·,0,-1,·
COC(=O)CSc1ncnc2c1cnn2Cc1ccccc1,-28%,10µM*,7,9,?
Cc1ccc(/C=N/NC(=S)NC2CCS(=O)(=O)C2)cc1 (stereo not drawn),5µM*,7.9µM*,2,-2,18%
Cc1cccc(NS(=O)(=O)c2c(C(=O)N3CCOCC3)c(C)n(C)c2C)c1C,2%,-2%,2,0,0%
O=C(NC(=S)NCC1CCCO1)c1ccc(Cl)cc1Cl (stereo not drawn),?,11µM*,6,-2,5%
Cc1ccc(S(=O)(=O)N(C)c2ccc(C(=O)Nc3cccnc3)cc2)cc1,-1%,53%,5,-7,-3%
N#CCSc1nc2ccc(N3CCCCC3)cc2c(=O)n1Cc1ccccc1,?,3.5µM*,-3,-8,12%
CC(C)C(=O)Nc1cccc(-c2nc3ccccc3c(=O)o2)c1,-16%,?,-1,0,-4%
NC(=O)N/N=C/C=C/c1ccc(F)cc1,14%,24%,-3,5,-7%
CCOc1ccc(N2C(=O)CC(N(C)Cc3ccccc3)C2=O)cc1 (stereo not drawn),?,?,5,8,-15%
Cc1nn2c(NCCN3CCOCC3)c3c(nc2c1-c1ccccc1)CCCC3,3.5µM*,1.6µM*,11,0,-1%
O=CN(c1ccccc1)c1ccc2ccccc2c1,1%,-11%,1,-1,-21%
CCOC(=O)CC/C(=N\NC(N)=O)c1ccc(OC)c(Cl)c1,·,·,-8,5,·
Cc1ccc(-c2cnc(SCC(=O)N3CCCc4ccccc43)n2C)cc1,-13%,11µM*,?,-27,3%
Cc1nn2c(-c3cccc(NC(=O)c4ccco4)c3)nnc2c2ccccc12,-17%,1%,-88*,-69*,3%
CCCCN(C(=O)c1ccc2c(c1)OCO2)c1ccccc1,-2%,-18%,-4,12,1%

# Source: PubChem BioAssay (National Center for Advancing Translational Sciences (NCATS))
